According to PubChem BioAssay AID492998 (Southern Research Specialized Biocontainment Screening …, 2010):
About 550 (24%) of roughly 2,300 compounds were called active. The rule behind the calls is not given here. A selection follows. Where a call stands in place of a potency, no number is given. Potency and affinity values are given separately.

Assay: Vero E6 cell cytotoxicity, dose response, cytotoxicity control for non-replicating M. tuberculosis project, secondary assay (AID 492998)
Settings: series mostly up to 20 µM

SMILES | outcome
O=C(Cc1ccccc1)Nc1ccc(C(=O)NCC2COc3ccccc3O2)cc1 (stereo not given) | inactive
O=C(NCc1ccc(Cl)cc1)c1n[nH]c([N+](=O)[O-])c1Cl | inactive
CCOc1ccc(NC(=O)COc2ccc3c(c2)OCO3)cc1 | inactive
Cc1ccc(C(=O)NCCOc2cccc(C)c2)cc1 | inactive
CC(C)(C)c1ccccc1OCCOCCN1CCCCCC1 | inactive
Cc1cccc(OCCCCc2c(C)n[nH]c2C)c1 | inactive
Cc1cc(OCc2cc(C(=O)N(C)CCc3cnn(C)c3)no2)cc(C)c1Cl | inactive
COc1cccc(COC(=O)c2sc3nc4n(c(=O)c3c2C)CCC4)c1OC | inactive
CCOc1ccc(OCCSc2ccc(S(=O)(=O)N3CCN(C)CC3)cn2)cc1 | inactive
O=C(CCN1CCOCC1)c1ccc(Br)cc1 | inactive
Cc1cc(C(=O)N/N=C/C=C/c2ccccc2)c(C)o1 | inactive
Nc1ccc2c(c1)oc1ccccc12 | inactive
CCCc1nnc(-c2ccc(OC)cc2)o1 | inactive
Cc1ccc(SCCC(=O)OCC(=O)NCC2CCCCC2)cc1 | inactive
NC(=O)CN1CCN(C2CC(=O)N(CCc3ccccc3)C2=O)CC1 (stereo not given) | inactive
NNC(=O)COc1cccc(Oc2ccccc2)c1 | inactive
CCOC(=O)COc1ccc2c3c(c(=O)oc2c1C)CCC3 | inactive
O=Cc1coc2ccc3ccccc3c2c1=O | inactive
O=C(OCc1ccc([N+](=O)[O-])cc1)c1ccc2ccccc2n1 | inactive
Cc1cc(C=C2C(=O)N(C)C(=S)N(C)C2=O)c(C)n1-c1cccnc1 | inactive
Cc1ccc2nc(C)c3c(c2c1)SCC3 | inactive
CCOC(=O)Cc1csc(NC(=O)COc2ccc3c(c2)CCC3)n1 | inactive
CCCCCCn1c(=O)c(C(=O)Nc2nnc(C)s2)c(O)c2ccccc21 | inactive
CCCCn1c(=O)c(C(=O)Nc2nnc(C(C)C)s2)c(O)c2ccccc21 | inactive

SMILES | outcome
O=C(NC(=S)N1CCN(C/C=C/c2ccccc2)CC1)c1ccco1 | inactive
Brc1ccc(-c2ccc(CNCc3ccccn3)o2)cc1 | inactive
Cc1ccccc1OCCCCc1c(C)n[nH]c1C | inactive
O=C(COC(=O)CC12CC3CC(CC(C3)C1)C2)Nc1cccnc1Cl | inactive
NC(=O)COc1ccc2cc(-c3ccc(F)cc3)c(=O)oc2c1 | inactive
COc1ccc(C(=O)Oc2cccc3cccnc23)cc1S(=O)(=O)N1CCOCC1 | inactive
CCOC(=O)C1(CCc2ccccc2)CCN(Cc2ccccn2)CC1 | inactive
O=C(COc1c(Br)cc(Br)c2cccnc12)N1CCCCC1 | inactive
COc1ccc2cc(C(=O)C3CCCN(Cc4ccccn4)C3)ccc2c1 (stereo not given) | inactive
Oc1ccc(F)c2cccnc12 | inactive
COc1ccc(/C=N/NC(=O)c2ccncc2)cc1CN1CCOCC1 | inactive
COc1cc(NC(=O)N2CCOCC2)cc(OC)c1 | inactive
O=C(CCN1CCOCC1)c1ccc(Cl)cc1 | inactive
Cc1ccc(NC(=O)CO/N=C/c2ccccc2C)c(C)c1 | inactive
COC(=O)CCSCc1cn2cc(Cl)ccc2n1 | inactive
COc1ccc(-c2nc3ccc(C)cc3c(=O)o2)cc1OC | inactive
CCOC(=O)Cn1c(-c2ccccc2)ccc(C#N)c1=O | inactive
COc1ccc(OC(=O)C(C)N2C(=O)c3ccccc3C2=O)cc1 (stereo not given) | inactive
O=C(Cc1ccc(Cl)cc1)OCC(=O)c1ccc[nH]1 | inactive
O=C(COC(=O)CC1CCCC1)Nc1ccc(Cl)cn1 | inactive
NC(=O)COC(=O)c1sc2ccccc2c1Cl | inactive
CCOC(=O)c1c(C)n(C)c2ccc(OC(C)C(=O)OC)cc12 (stereo not given) | inactive
Cc1cc(C(=O)COc2cccc3cccnc23)c(C)n1C | inactive
CCOC(=O)COc1ccc(C2CC(C)=NN2c2ccccc2)cc1 (stereo not given) | inactive

SMILES | outcome
Cc1ccccc1Cn1cc(NC(=O)c2noc(C(C)C)c2[N+](=O)[O-])cn1 | inactive
CCOC(=O)CCCNC(=O)COC(=O)c1cc(Br)c(Br)s1 | inactive
Cc1nnc(C)n1/N=C/c1cc(Br)cc(Br)c1O | inactive
O=C(N/N=C\c1ccco1)c1cncc(Br)c1 | inactive
COC(=O)C1=C(C(=O)OC)C(c2cc(Cl)ccc2O)c2sc(=O)[nH]c2S1 (stereo not given) | inactive
CSCCC(=O)N1CCCC(CNC(=O)c2ccc(-c3ccccc3)cc2)C1 (stereo not given) | inactive
CCOc1ccc(-c2ccc(C=O)o2)c([N+](=O)[O-])c1 | inactive
O=[N+]([O-])c1ccc(Nc2ccccc2)c2nonc12 | inactive
O=[N+]([O-])c1cncc([N+](=O)[O-])c1Nc1ccccc1Cl | inactive
CCCCc1ccc(NS(=O)(=O)c2c(C)n(C)c(=O)n(C)c2=O)cc1 | inactive
CCOc1ccc(OCC(=O)OCc2cc(=O)n3cc(Br)ccc3n2)cc1 | inactive
O=C(N/N=C/c1cccs1)c1cncc(Br)c1 | inactive
O=C(N/N=C\C=C\c1ccco1)c1cncc(Br)c1 | inactive
COC(=O)C1CC(=O)N(c2ccc(OCc3ccccc3Cl)cc2)C1 (stereo not given) | inactive
COc1cccc(OCC(=O)NNC(=O)C(=O)Nc2cccc(C)c2)c1 | inactive
CC(C)=CCN1CCN(CCC2=C(C)CCCC2(C)C)CC1CCO (stereo not given) | inactive
CN1C(=O)CC(Sc2ccccc2C(=O)O)C1=O (stereo not given) | inactive
Cc1ccc(N/N=C2\CS(=O)(=O)N(C)c3ccsc32)cc1 | inactive
CCCOc1ccc(-c2nc(C#N)c(NCCCn3ccnc3)o2)cc1 | inactive
COc1ccc(C(=O)OCn2nnc3ccccc3c2=O)cc1[N+](=O)[O-] | inactive
CC(C)CN(Cc1c(O)ccc2ccccc12)CC(C)C | inactive
O=C(CNC(=O)c1ccco1)OCc1ccc(C(=O)Oc2ccccc2)cc1 | inactive
Oc1ccc(Cl)cc1CNCc1ccc(F)cc1 | inactive
O=[N+]([O-])c1ccc(CNc2cccc(Cl)c2)s1 | inactive

SMILES | outcome
CCC(C)[C@H]1CN=C(N)N1CCc1cccc2ccccc12 (stereo not given in full) | inactive
COc1ccc(C(=O)OCn2nnc3ccccc3c2=O)cc1 | inactive
CC(C)N=C1SC(CC(=O)Nc2ccccc2)C(=O)N1C(C)C (stereo not given) | inactive
Cc1cccc(CC(=O)NCC2CCCCC2)c1 | inactive
CCCN1C(=O)SC(CC(=O)Nc2ccccc2)C1=O (stereo not given) | inactive
COC(=O)COc1ccc(S(=O)(=O)N2CCCCCC2)cc1 | inactive
O=C(NCC1CCN(c2ccc(S(=O)(=O)N3CCOCC3)cc2)CC1)c1ccc(Cl)cc1 | inactive
N#Cc1ccc(-c2ccc(OCC(=O)Nc3cccnc3)cc2)cc1 | inactive
O=C(CN1CCN(c2ccccc2O)CC1)Nc1ccc2c(c1)CCC2 | inactive
O=S(=O)(Nc1nccs1)c1ccc(NCc2cc(Br)cc(Br)c2O)cc1 | inactive
COc1ccc(C2=NOC(COC(=O)c3ccc4ccccc4n3)C2)cc1 (stereo not given) | inactive
COc1ccc(C(=O)COC(=O)CCC(=O)c2cccs2)cc1 | inactive
O=C(O)COc1ccc2occ(C(=O)c3ccccc3)c2c1 | inactive
O=C(COC(=O)c1ccc([N+](=O)[O-])s1)Nc1ccc(Cl)cn1 | inactive
CCOC(=O)c1c(C)[nH]c(C)c1C(=O)COC(=O)c1ccc([N+](=O)[O-])s1 | inactive
O=C(c1ccc(Cl)cc1)c1nnc(-c2ccncc2)o1 | inactive
O=C(OCC#CCSc1nnc(-c2ccncc2)o1)c1cccs1 | inactive
Cc1cc(C)c(OCC(=O)Nc2nnc(-c3ccco3)o2)c(C)c1 | inactive
O=C(Nc1nnc(-c2ccco2)o1)c1ccc(Cl)s1 | inactive
CCN1CCN(C(=O)CN(Cc2ccccc2)S(C)(=O)=O)CC1 | inactive
Clc1ccc(SCCOCCN2CCc3ccccc3C2)cc1 | inactive
O=c1oc2ccccc2c2c1nnn2CCO | inactive
CCC(C)c1ccc(O)c(/C=N/O)c1 (stereo not given) | inactive
COc1ccc2c3c(cccc13)OCC2=O | inactive

SMILES | outcome
COc1ccc(NC(=O)c2ccc(COCC(F)(F)C(F)F)cc2)cc1 | inactive
O=C(NCCC1CCCC1)c1cccs1 | inactive
O=C1CC(N2CCN(Cc3ccccc3)CC2)C(=O)N1CCc1ccccc1 (stereo not given) | inactive
COCCNC(=O)CC(=O)N/N=C/c1cccc(C(=O)OC)c1 | inactive
O=C(N/N=C/c1cccc2cccnc12)c1ccccc1O | inactive
NC(=O)N/N=C\c1cc(Br)ccc1O | inactive
CCCOc1ccc(CCC(=O)N/N=C/c2ccc([N+](=O)[O-])o2)cc1 | inactive
COC(=O)COc1ccc2c(-c3ccc(OC)cc3)cc(=O)oc2c1 | inactive
Cc1cccc(C)c1N1C(=O)CC(N2CCSCC2)C1=O (stereo not given) | inactive
Cc1ccc(C(=O)OCC(=O)N2CCCCCC2)c(O)c1 | inactive
Cc1ccc(CCC(=O)Nc2ccc([N+](=O)[O-])cc2)o1 | inactive
CN(C)c1ccc(NC(=O)COC(=O)c2cc(Cl)ccc2[N+](=O)[O-])cc1 | inactive
CC[n+]1c(/C=C(\C)Nc2ccccc2)sc2ccccc21 | inactive
CC(C)(C)c1cc(CN2CCN(CCO)CC2)cc(C(C)(C)C)c1O | inactive
COc1ccc(-c2noc(CCC(=O)Nc3cccc(C)c3)n2)cc1 | inactive
Cc1ccc2c(CC(=O)OCC(=O)Nc3ccc(Cl)cn3)coc2c1 | inactive
CC(C)OC(=O)COc1ccc(-c2ccccc2)cc1 | inactive
OC(CNCCc1ccc(C(F)(F)F)cc1)COc1ccc2ccccc2c1 (stereo not given) | inactive
Cc1noc(C)c1COc1ccc(C(=O)Nc2ccccn2)cc1 | inactive
N#Cc1nc(-c2ccc(OCc3ccccc3)cc2)oc1NCCCn1ccnc1 | inactive
CC1=NN(C(=O)c2csc(C(C)C)c2)C(O)(C(F)(F)F)C1 (stereo not given) | inactive
CC1=NN(C(=O)c2ccc(Cn3nc(C)c(Br)c3C)cc2)C(O)(C(F)(F)F)C1 (stereo not given) | inactive
O=C(c1ccccc1[N+](=O)[O-])N1N=C(c2ccccc2)CC1(O)C(F)(F)F (stereo not given) | inactive
CC1=NN(C(=O)c2csc(C)c2)C(O)(C(F)(F)F)C1 (stereo not given) | inactive
